Inconclusive results are not listed. Activity calls are given as the source filed them.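 Rule for the calls, unless noted: active = cell viability at or below a set limit in both duplicate runs, the limit being the all-compound median minus 4 SD (cut at about 23% in these data, passing the limit was not always enough); inconclusive = no clear call, values can overlap the other calls; inactive = the rest.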

In general, viability refers to a read-out of living cells in per cent, often relative to untreated cells. For orientation: inhibition means the relative decrease from the control value, in per cent.

Assay [1] is described as follows: SK-BR-3 cell growth inhibitors, pilot screen, 24 h, human (AID 572;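 active = viability at or below 10% of carrier control in both of two separate runs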;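 note: compound exposure lasted between 18 and 24 h rather than exactly 24 h; 100% = carrier-treated control wells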). Conditions: SK-BR-3 viability, CellTiter-Glo luminescence, at 10 µM, stronger effect = lower value.
Assay [2] in a line: HUVEC growth inhibition – cell-based, human, primary screen (AID 575;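 active = viability at or below 30% in both replicate assays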;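 note: 100% = median of untreated cell wells with 0.1% DMSO on each plate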). The note with it: HUVEC proliferation, CellTiter-Glo luminescence, 72 h; at 10 µM; stronger effect = lower value. For orientation: In ATP-based viability assays light output follows the ATP content of the culture.
Assay [3] is described as follows: growth inhibitors of H69AR lung tumor, primary screen, human, duplicate replicates (AID 580;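 active = viability at or under a set limit in both replicates, limit being median viability minus 3 SD, cut at about 48% in these data, passing the limit was not always enough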;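 note: 100% = mean luminescence of untreated wells and 0% = no signal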). Conditions: H69AR lung tumor cells viability, ATP luminescence, 72 h; at 10 µM; stronger effect = lower value.
Assay [4] can be described thus: reversal of MRP1-mediated doxorubicin resistance, pilot screen, H69AR cells, doxorubicin co-treatment (AID 601;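 active = viability loss from added drug above about 55%, and viability with drug at most 40%, in both replicates, limit read from the data, passing the limit was not always enough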). The note with it: CellTiter-Glo, 72 h, at 10 µM; for differential viability (reversal): stronger effect = higher value.
Assay [5] in a line: 384-well plate pilot, post-Golgi transport modulator project, inhibition of yeast transport mutant growth (AID 636; in the data active = inhibition above about 31%). The note with it: absorbance 615 nm, about 18 h, stronger effect = higher value.
A short description of assay [6]: growth suppression of yeast trafficking mutant, preliminary HTS, modulators of trafficking downstream of Golgi apparatus project, 1536-format plate, OD 615 nm (AID 637; in the data active = inhibition above about 30%). Conditions: yeast transport mutant growth, absorbance 615 nm, 18 h; stronger effect = higher value.
Assay [7] is described as follows: OD615 S. cerevisiae growth inhibition, permissive medium, pilot counter-assay, permissive growth control for S. cerevisiae lifespan shortening project (AID 705;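 active = growth inhibition above 25% in both replicates, a cutoff set 3 SD above the mean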). Conditions: OD615, 24 h, at 10 µM, stronger effect = higher value.
Assay [8] can be described thus: Restrictive medium S. cerevisiae growth inhibition, OD615, pilot screen of yeast lifespan reduction project, restrictive growth control (AID 706;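 active = growth inhibition above a set limit, 3 SD over mean compound inhibition, in both replicates, cut at about 43% in these data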;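 note: modified DeaD lifespan yeast strain shifted to restrictive glucose medium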). The note with it: OD615, 48 h, at 10 µM, stronger effect = higher value.
Assay [9] is described as follows: viability gain of MRP-1-high H69AR cells under doxorubicin, pilot screen, MRP-1 activator project, CellTiter-Glo, duplicate (AID 807;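 active = viability increase at or above a cutoff of the median across tested compounds plus 3 SD, cut at about 8.5% in these data, passing the limit was not always enough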;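 note: compound pretreatment 18-22 h then 72 h combined with doxorubicin; 0% = doxorubicin alone and 100% = vehicle without doxorubicin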). The note with it: H69AR viability with doxorubicin, CellTiter-Glo luminescence; at 10 µM; stronger effect = higher value.
Assay [10] can be described thus: growth suppression of beta-catenin knockout HCT116, pilot screen, human colon tumor cells (AID 823).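 Note: 0% = wells killed by 20 µM Hyamine and 100% = untreated DMSO cell wells.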 Conditions: CellTiter-Glo, 60 h, at 10 µM, stronger effect = lower value.
Assay [11] in a line: growth suppression of PTEN-deleted HCT116, pilot screen, cell-based, HCT116 clonal line, CellTiter-Glo (AID 824;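 active = viability at or below 27.92% in each of two runs, the all-compound median minus 4 SD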;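 note: 0% = 20 µM Hyamine control and 100% = vehicle cell control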). The note with it: 60 h, at 10 µM, stronger effect = lower value.
A short description of assay [12]: inhibitors of the yeast RAM network, pilot screen, dse1pr::URA3 reporter, 5-FOA selection (AID 869;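 active = inhibition over a set limit, the all-compound mean plus 3 SD, in both replicate runs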;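 note: 0% = DMSO wells with no growth and 100% = 10 µM 1-NA-PP1 with full growth; RAM network block rescues cells from 5-FOA so hits raise OD615 growth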). Conditions: S. cerevisiae dse1pr::URA3 5-FOA growth, OD615, 2 d; at 10 µM; stronger effect = higher value; strain carries analog-sensitive mutant Cbk1 kinase.
Assay [13] can be described thus: RAM signaling pathway blockade in yeast – S. cerevisiae, Pdr1DBD-CYC8 efflux-inhibited sensitized strain, primary screen (AID 1298;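 active = RAM network inhibition above 8.4% in each of two replicates, 3 SD over the compound average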;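 note: 0% = DMSO untreated cells without growth and 100% = 10 µM 1-NA-PP1 full growth; higher means more yeast growth rescued from 5-FOA killing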). Conditions: S. cerevisiae cbk1-as DSE1-URA3 strain, 5-FOA growth OD615, 2 d; at 50 µM; stronger effect = higher value.
Where [14] appears, read: H69AR cells + 2 uM doxorubicin, measured here: viability with 2 uM doxorubicin, stronger effect = lower value.
[15] abbreviates: H69AR cells, compound alone cytotoxicity.

As for `O=C(C1CC1)N1CCc2cc(Br)cc(S(=O)(=O)N3CCOCC3)c21`, the viability in assay [1] was 98% (inactive); in assay [2], 88.5% (inactive); in assay [3], 90.6% (inactive); in assay [4] (setting [14]), 80.1%; in assay [4] (setting [15]), 90.6%; in assay [10] it was 91.9% (inactive). The viability in [11] was 83.2% (inactive). The differential viability (reversal) in [4] (H69AR cells + 2 uM doxorubicin) was 10.4% (inactive). The values for the inhibition in assay [5], in assay [6] and in assay [12] were -7.95% (inactive), 1.11% (inactive) and 1.35% (inactive), respectively. For the same molecule, the results for the growth inhibition in assay [7] and in assay [8] were -11.8% (inactive) and -12.8% (inactive), respectively. For the same molecule, the viability increase in assay [9] was -5.31% (inactive). The RAM network inhibition in assay [13] is 2.33% (inactive).
Turning to `CC1=C(C(=O)OC2CCCCCC2)C(c2ccc(C)o2)C2=C(CCCC2=O)N1` (centres undefined), the viability was 124% (inactive) in assay [1]; 102% (inactive) in assay [2]; 97.2% (inactive) in [3]; 101% in assay [4] (setting [14]); 97.2% in [4] (setting [15]); 70.8% (inactive) in assay [10]. For the same molecule, in assay [11], the viability was 78.8% (inactive). Besides, in assay [4] (H69AR cells + 2 uM doxorubicin), the differential viability (reversal) is -3.5% (inactive). Besides, the inhibition was -1.49% (inactive) in assay [5], 2.38% (inactive) in [6] and 1.77% (inactive) in assay [12]. Also, the results for the growth inhibition in assay [7] and in [8] were -11.2% (inactive) and -22.5% (inactive), respectively. The viability increase in [9] is -2% (inactive). The RAM network inhibition in assay [13] was 1.63% (inactive).
As to `FC(F)(F)COc1nc(N2CCCCC2)nc(N2CCNCC2)n1`, the viability in [1] is 82% (inactive); in assay [2], 98.8% (inactive); in [3], 92.3% (inactive); in assay [4] (setting [14]), 77.4%; in assay [4] (setting [15]) it was 92.3%; in [10] it was 85.5% (inactive). Besides, the viability in assay [11] was 84.5% (inactive). Moreover, in assay [4] (H69AR cells + 2 uM doxorubicin), the differential viability (reversal) is 15% (inactive). Also, the inhibition in [5] was -4.86% (inactive); in assay [6] it was -4% (inactive); in assay [12], 0.78% (inactive). The growth inhibition in assay [7] was 4.64% (inactive); in assay [8], -3.79% (inactive). Also, the viability increase in assay [9] is -3.4% (inactive). In addition, the RAM network inhibition in assay [13] was -2.05% (inactive).
Regarding `O=C(CCn1[nH]c(=O)c2ccccc2c1=O)NCCO`, the viability in [1] was 78% (inactive); in assay [2] it was 118% (inactive); in [3], 89.3% (inactive); in [4] (setting [14]), 91.9%; in assay [4] (setting [15]), 89.3%; in assay [10], 102% (inactive). The viability in assay [11] was 102% (inactive). In addition, in assay [4] (H69AR cells + 2 uM doxorubicin), the differential viability (reversal) was -2.56% (inactive). Moreover, the inhibition in assay [5] was -7.07% (inactive); in assay [6] it was -7.27% (inactive); in assay [12], 0.26% (inactive). For the same molecule, the growth inhibition is -16.2% (inactive) in [7] and -13.6% (inactive) in assay [8]. The viability increase in assay [9] is -0.03% (inactive). The RAM network inhibition in assay [13] is 0.2% (inactive).
In the case of `NC(=O)c1sc2nc(N3CCCCC3)c3c(c2c1N)CCCC3`, the viability was 75% (inactive) in assay [1]; 82.8% (inactive) in assay [2]; 85.7% (inactive) in assay [3]; 86.4% in assay [4] (setting [14]); 85.7% in assay [4] (setting [15]); 104% (inactive) in assay [10]. The viability in assay [11] is 94.6% (inactive). Moreover, in assay [4] (H69AR cells + 2 uM doxorubicin), the differential viability (reversal) was -0.75% (inactive). Also, the inhibition in assay [5] was -6.89% (inactive); in assay [6] it was 2.17% (inactive); in assay [12] it was 0.715% (inactive). Also, the growth inhibition in assay [7] was 8.56% (inactive). The viability increase in [9] is -3.63% (inactive). Further, the RAM network inhibition in assay [13] is 5.61% (inactive).
`Cc1onc(-c2ccccc2)c1C(=O)NCc1cccnc1`: the viability in assay [1] was 102% (inactive); in assay [2] it was 100% (inactive); in assay [3] it was 99.4% (inactive); in assay [4] (setting [14]), 89.7%; in assay [4] (setting [15]), 99.4%; in assay [10], 98.2% (inactive). For the same molecule, the viability in assay [11] is 95.8% (inactive). In [4] (H69AR cells + 2 uM doxorubicin), the differential viability (reversal) was 9.66% (inactive). The results for the inhibition in assay [5], in assay [6] and in assay [12] were -3.33% (inactive), 3.09% (inactive) and 2.08% (inactive), respectively. The growth inhibition in assay [7] is -14% (inactive); in [8], -11.6% (inactive). Further, the viability increase in [9] is -1.32% (inactive). In addition, the RAM network inhibition in [13] is 1.71% (inactive).
`O=C(Cn1c(=O)sc2ccccc21)NCCOc1ccccc1F`: the viability was 102% (inactive) in assay [1]; 108% (inactive) in assay [2]; 99.4% (inactive) in assay [3]; 85.8% in assay [4] (setting [14]); 99.4% in assay [4] (setting [15]); 108% (inactive) in assay [10]. In addition, the viability in [11] was 98.4% (inactive). In addition, the differential viability (reversal) in assay [4] (H69AR cells + 2 uM doxorubicin) was 13.6% (inactive). The inhibition is -1.82% (inactive) in [5], -6.23% (inactive) in [6] and 1.38% (inactive) in assay [12]. The figures for the growth inhibition in assay [7] and in [8] were 7.09% (inactive) and 11.1% (inactive), respectively. In assay [9], the viability increase is -0.76% (inactive). Besides, the RAM network inhibition in [13] is 10.5% (inactive).
Take `CCCc1cc(=O)oc2cc(C)cc(OC(=O)c3ccco3)c12`: the viability in [1] was 97% (inactive); in [2] it was 62.2% (inactive); in [3] it was 95.8% (inactive); in assay [4] (setting [14]), 86.5%; in [4] (setting [15]), 95.8%; in assay [10], 96.7% (inactive). The viability in assay [11] is 80.6% (inactive). In addition, in [4] (H69AR cells + 2 uM doxorubicin), the differential viability (reversal) was 9.31% (inactive). For the same molecule, the values for the inhibition in assay [5], in assay [6] and in assay [12] were -6.93% (inactive), -7.82% (inactive) and 3.94% (inactive), respectively. Moreover, the growth inhibition is -7.19% (inactive) in assay [7] and -12.2% (inactive) in [8]. For the same molecule, in [9], the viability increase is -1.16% (inactive). In addition, the RAM network inhibition in assay [13] was 4.75% (inactive).
